These results are taken from ChEMBL document CHEMBL2218924, “A broad activity screen in support of a chemogenomic map for kinase signalling research and drug discovery” (Biochem J, 2013).

Broadly, the residual activity is the signal under treatment as a percentage of the control signal.

Assay [1] has as its target Serine/threonine-protein kinase MRCK beta (Homo sapiens) (UniProt Q9Y5S2). Conditions: at 1 µM.
For assay [2] the target is unchanged. Conditions: at 10 µM.
The target in assay [3] is Ribosomal protein S6 kinase alpha-5 (Homo sapiens) (UniProt O75582). The note with it: at 1 µM.
The target is the same in assay [4]. Conditions: at 10 µM.
In assay [5] the target is Ribosomal protein S6 kinase alpha-4 (Homo sapiens) (UniProt O75676). Conditions: at 1 µM.
Ribosomal protein S6 kinase alpha-4 (Homo sapiens), sequence (O75676 whole entry, looked up): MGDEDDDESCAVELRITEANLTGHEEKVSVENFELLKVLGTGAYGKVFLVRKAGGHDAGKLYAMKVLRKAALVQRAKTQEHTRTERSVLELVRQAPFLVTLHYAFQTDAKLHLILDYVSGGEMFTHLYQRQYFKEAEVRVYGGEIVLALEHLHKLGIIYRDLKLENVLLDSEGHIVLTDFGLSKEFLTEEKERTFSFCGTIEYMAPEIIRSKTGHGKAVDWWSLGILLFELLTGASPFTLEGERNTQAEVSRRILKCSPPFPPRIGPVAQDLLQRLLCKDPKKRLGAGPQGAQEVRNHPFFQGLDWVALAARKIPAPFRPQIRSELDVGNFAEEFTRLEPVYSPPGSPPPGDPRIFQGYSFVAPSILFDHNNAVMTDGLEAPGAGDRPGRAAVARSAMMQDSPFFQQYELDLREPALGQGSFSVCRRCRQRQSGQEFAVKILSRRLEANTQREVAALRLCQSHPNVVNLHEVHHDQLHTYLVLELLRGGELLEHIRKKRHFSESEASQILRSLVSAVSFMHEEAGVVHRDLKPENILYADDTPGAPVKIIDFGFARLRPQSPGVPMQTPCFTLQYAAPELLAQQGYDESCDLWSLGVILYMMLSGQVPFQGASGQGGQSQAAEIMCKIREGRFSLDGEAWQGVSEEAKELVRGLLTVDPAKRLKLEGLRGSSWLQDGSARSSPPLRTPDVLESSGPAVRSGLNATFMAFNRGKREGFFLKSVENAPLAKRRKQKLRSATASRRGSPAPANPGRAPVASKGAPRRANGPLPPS
For assay [6] the target is unchanged. Conditions: at 10 µM.
In assay [7] the target is SRSF protein kinase 3 (Homo sapiens) (UniProt Q9UPE1). The note with it: at 1 µM.
SRSF protein kinase 3 (Homo sapiens), sequence (Q9UPE1 whole entry): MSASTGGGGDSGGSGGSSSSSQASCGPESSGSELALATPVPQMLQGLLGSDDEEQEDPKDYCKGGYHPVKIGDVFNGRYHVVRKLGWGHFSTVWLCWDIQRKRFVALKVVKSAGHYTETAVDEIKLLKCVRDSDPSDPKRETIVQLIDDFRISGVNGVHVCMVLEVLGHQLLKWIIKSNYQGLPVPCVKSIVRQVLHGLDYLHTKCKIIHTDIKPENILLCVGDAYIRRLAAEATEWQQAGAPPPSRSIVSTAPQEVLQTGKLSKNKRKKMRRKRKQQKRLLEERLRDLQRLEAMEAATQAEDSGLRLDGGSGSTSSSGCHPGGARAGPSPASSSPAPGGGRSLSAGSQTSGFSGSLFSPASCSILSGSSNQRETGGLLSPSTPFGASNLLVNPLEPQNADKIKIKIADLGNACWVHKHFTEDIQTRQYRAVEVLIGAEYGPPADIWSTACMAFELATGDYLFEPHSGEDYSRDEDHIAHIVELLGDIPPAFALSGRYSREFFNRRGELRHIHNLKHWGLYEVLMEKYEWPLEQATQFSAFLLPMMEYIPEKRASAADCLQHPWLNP
Assay [8] shares this target. The note with it: at 10 µM.
The target of assay [9] is T1, Serine/threonine-protein kinase 4 (Homo sapiens) (UniProt Q13043).
T1 sequence (whole entry): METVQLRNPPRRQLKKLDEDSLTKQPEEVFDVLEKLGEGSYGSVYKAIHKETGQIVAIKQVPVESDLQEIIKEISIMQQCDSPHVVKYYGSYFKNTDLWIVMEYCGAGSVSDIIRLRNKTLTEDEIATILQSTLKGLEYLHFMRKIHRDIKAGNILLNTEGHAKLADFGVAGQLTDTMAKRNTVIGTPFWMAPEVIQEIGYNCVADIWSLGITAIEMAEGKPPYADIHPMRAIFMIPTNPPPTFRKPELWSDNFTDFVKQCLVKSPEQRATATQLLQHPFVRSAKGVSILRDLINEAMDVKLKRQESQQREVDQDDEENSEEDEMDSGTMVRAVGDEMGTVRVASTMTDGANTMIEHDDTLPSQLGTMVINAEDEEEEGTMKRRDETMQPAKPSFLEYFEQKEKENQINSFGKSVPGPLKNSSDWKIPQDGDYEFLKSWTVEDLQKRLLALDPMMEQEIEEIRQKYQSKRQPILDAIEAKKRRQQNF
Conditions: at 1 µM.

The target in assay [10] is T1, Serine/threonine-protein kinase 4 (Homo sapiens). The note with it: at 10 µM.
For assay [11], the target named is T2, Serine/threonine-protein kinase 3 (Homo sapiens) (UniProt Q13188).
T2 sequence (whole entry): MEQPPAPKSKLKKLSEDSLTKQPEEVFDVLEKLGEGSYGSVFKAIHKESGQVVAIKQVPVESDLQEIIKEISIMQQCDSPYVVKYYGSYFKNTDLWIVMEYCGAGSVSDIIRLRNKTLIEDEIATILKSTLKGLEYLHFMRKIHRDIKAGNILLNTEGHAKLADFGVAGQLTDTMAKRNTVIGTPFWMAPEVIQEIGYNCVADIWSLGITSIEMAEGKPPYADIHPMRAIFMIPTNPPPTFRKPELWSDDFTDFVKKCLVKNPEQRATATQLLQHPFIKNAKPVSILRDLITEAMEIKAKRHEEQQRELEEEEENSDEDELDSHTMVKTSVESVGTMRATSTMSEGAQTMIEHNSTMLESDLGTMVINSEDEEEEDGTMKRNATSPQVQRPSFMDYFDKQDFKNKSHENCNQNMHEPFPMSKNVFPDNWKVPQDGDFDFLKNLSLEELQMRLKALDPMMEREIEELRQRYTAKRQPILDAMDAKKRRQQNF
The note with it: at 1 µM.

Assay [12] deals with T2, Serine/threonine-protein kinase 3 (Homo sapiens). Conditions: at 10 µM.
Assay [13] deals with Serine/threonine-protein kinase 24 (Homo sapiens) (UniProt Q9Y6E0). The note with it: at 1 µM.
Serine/threonine-protein kinase 24 (Homo sapiens), sequence (Q9Y6E0 whole entry, looked up): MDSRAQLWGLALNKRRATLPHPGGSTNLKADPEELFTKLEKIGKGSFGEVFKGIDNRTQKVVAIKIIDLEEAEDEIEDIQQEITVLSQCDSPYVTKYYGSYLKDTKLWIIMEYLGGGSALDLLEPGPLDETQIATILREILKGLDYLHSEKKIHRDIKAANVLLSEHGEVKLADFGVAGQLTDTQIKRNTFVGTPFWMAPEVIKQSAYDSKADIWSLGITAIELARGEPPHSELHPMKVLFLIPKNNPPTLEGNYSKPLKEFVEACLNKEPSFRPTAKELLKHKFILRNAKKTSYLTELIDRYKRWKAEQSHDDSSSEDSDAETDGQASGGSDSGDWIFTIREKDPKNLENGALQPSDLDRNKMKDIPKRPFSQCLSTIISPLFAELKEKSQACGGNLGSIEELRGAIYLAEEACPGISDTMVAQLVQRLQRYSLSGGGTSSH
Assay [14] shares this target. Conditions: at 10 µM.
In assay [15] the target is T3, Tyrosine-protein kinase Mer (Homo sapiens) (UniProt Q12866).
T3 sequence (whole entry): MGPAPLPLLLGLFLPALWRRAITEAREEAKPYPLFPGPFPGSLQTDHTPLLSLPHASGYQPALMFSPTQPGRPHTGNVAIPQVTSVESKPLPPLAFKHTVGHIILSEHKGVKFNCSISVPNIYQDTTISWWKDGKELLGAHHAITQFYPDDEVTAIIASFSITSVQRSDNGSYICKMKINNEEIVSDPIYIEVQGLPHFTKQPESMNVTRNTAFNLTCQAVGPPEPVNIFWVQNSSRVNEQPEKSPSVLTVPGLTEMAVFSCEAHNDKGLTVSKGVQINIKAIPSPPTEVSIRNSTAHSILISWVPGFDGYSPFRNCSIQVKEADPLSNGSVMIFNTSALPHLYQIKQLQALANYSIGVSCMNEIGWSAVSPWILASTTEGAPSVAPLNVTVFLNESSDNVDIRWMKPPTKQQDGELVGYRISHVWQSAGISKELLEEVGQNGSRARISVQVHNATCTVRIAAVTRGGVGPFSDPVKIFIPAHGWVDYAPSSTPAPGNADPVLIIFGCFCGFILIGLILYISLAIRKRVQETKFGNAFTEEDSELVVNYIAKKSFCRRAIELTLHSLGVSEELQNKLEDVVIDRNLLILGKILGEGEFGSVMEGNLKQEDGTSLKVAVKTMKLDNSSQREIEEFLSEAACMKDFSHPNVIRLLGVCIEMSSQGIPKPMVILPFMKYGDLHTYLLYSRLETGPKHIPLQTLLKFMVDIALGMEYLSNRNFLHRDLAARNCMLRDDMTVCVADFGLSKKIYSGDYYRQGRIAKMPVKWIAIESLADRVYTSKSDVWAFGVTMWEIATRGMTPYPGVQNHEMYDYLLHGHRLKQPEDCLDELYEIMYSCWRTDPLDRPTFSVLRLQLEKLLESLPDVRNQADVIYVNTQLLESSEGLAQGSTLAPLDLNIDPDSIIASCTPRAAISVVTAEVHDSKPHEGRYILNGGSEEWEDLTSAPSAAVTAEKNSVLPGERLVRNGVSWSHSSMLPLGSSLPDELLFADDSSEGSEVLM
The note with it: at 1 µM.

Assay [16] has as its target T3, Tyrosine-protein kinase Mer (Homo sapiens). The note with it: at 10 µM.
Assay [17] addresses Hepatocyte growth factor receptor (Homo sapiens) (UniProt P08581). Conditions: at 1 µM.
The target is the same in assay [18]. The note with it: at 10 µM.
In assay [19] the target is MAP kinase-interacting serine/threonine-protein kinase 2 (Homo sapiens) (UniProt Q9HBH9). The note with it: at 1 µM.
The target is the same in assay [20]. Conditions: at 10 µM.

Serine/threonine-protein kinase MRCK beta (Homo sapiens), sequence (Q9Y5S2 whole entry): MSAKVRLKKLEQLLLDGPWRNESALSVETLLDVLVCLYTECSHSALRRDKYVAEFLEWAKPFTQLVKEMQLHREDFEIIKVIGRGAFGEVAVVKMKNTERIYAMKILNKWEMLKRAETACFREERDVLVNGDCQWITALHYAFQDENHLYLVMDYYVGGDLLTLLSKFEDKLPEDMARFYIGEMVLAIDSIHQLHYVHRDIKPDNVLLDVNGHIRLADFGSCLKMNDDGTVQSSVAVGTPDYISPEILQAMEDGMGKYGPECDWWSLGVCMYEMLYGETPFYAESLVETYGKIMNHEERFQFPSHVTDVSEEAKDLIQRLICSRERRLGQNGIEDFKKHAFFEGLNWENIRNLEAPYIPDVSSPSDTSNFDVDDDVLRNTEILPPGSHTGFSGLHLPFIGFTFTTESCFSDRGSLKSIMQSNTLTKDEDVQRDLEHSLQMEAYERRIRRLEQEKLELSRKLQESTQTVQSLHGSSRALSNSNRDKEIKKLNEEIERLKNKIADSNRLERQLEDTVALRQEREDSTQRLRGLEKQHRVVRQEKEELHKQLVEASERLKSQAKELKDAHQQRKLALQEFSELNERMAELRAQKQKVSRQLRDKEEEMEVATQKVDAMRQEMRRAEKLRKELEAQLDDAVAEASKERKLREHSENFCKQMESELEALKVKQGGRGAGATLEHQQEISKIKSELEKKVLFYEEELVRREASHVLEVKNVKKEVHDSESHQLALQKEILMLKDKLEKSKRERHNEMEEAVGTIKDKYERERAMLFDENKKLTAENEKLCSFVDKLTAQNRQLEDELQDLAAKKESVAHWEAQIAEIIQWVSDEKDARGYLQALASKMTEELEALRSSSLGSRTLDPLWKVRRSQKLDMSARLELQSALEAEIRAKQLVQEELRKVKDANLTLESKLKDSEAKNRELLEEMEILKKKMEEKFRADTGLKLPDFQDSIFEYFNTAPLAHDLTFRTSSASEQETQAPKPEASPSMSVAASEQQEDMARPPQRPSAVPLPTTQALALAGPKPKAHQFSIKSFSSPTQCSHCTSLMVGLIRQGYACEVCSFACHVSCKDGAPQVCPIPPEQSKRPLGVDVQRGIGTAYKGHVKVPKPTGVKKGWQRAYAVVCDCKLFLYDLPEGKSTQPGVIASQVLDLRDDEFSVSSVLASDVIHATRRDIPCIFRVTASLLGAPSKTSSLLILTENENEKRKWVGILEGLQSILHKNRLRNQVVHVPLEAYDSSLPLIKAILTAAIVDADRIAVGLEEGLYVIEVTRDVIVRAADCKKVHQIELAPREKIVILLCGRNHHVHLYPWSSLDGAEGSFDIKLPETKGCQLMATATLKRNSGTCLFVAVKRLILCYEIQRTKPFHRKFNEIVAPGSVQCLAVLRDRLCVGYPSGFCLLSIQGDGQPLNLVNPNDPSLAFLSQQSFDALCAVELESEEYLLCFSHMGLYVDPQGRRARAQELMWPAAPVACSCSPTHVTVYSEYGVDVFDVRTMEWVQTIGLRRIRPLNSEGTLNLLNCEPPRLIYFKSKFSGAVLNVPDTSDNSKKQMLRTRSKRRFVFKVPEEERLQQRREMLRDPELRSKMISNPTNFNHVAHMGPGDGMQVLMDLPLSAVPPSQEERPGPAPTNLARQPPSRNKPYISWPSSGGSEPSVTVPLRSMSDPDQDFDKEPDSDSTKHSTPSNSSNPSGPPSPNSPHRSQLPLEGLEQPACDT
Hepatocyte growth factor receptor (Homo sapiens), sequence (P08581 whole entry): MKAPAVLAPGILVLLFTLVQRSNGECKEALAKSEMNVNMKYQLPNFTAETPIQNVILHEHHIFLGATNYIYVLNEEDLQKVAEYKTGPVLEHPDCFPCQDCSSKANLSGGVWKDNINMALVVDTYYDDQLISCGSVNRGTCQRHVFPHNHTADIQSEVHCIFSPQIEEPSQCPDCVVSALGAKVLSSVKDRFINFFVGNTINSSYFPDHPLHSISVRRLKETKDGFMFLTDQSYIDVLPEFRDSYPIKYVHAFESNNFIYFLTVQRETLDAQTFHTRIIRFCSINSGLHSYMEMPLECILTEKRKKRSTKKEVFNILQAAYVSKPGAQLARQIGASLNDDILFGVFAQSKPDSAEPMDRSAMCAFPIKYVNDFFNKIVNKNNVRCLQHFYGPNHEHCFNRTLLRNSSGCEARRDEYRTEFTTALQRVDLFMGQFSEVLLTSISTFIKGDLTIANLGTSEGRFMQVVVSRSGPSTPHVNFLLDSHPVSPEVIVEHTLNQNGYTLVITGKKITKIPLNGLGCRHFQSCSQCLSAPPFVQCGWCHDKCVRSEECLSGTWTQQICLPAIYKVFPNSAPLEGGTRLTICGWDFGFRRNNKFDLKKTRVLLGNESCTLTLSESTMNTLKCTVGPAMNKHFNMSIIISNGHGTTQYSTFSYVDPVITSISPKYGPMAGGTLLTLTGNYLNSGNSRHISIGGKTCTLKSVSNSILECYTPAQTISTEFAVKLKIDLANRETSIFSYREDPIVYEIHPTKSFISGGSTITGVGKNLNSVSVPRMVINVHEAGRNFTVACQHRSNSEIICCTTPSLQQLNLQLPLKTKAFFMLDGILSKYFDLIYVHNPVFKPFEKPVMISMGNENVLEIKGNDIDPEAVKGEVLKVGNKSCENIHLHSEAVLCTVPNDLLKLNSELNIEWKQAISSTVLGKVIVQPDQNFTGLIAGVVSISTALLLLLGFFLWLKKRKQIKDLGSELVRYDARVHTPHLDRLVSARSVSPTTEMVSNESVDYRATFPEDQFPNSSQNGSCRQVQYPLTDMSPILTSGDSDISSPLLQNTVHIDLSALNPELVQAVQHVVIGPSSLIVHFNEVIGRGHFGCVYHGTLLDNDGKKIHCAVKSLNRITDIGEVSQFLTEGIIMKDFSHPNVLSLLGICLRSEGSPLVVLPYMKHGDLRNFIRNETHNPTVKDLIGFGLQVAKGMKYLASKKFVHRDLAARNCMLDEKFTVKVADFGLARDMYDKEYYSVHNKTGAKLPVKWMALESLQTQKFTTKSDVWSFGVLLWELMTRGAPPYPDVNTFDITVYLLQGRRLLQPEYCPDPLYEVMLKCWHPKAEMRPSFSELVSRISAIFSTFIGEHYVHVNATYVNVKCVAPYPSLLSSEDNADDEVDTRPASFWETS

Consider `Nc1nc(Nc2ccc(S(N)(=O)=O)cc2)nn1C(=S)Nc1c(F)cccc1F`, for which the residual activity amounted to 8% in assay [1]; 3% in assay [2]; 81% in assay [3]; 70% in assay [4]; 19% in assay [5]; 21% in assay [6]. Besides, the residual activity in assay [7] is 37%; in [8], 12%; in [9] it was 0%; in [10], -3%; in [11], 0%; in assay [12], 1%. Also, the residual activity was 0% in assay [13]; 1% in assay [14]; -1% in assay [15]; -1% in assay [16]; 3% in [17]; 0% in assay [18]. The residual activity turned out to be 6% in assay [19] and 14% in assay [20].

On to `O=C1NC(=O)/C(=C/c2ccc3c(c2)OC(F)(F)O3)S1`, for which the residual activity was determined as 106% in assay [1]; 85% in assay [2]; 133% in assay [3]; 112% in assay [4]; 105% in [5]; 97% in [6]. The residual activity is 100% in [7]; 74% in assay [8]; 100% in [9]; 107% in [10]; 106% in [11]; 102% in assay [12]. In addition, the residual activity in [13] worked out at 60%; in assay [14], 70%; in assay [15], 110%; in assay [16], 95%; in assay [17], 87%; in [18], 78%. In addition, the residual activity in [19] is 109%; in [20] it was 96%.

On to `O=c1c2ccccc2[nH]c(=S)n1CCN1CCC(=C(c2ccc(F)cc2)c2ccc(F)cc2)CC1`, for which the residual activity came out at 94% in assay [1]; 86% in assay [2]; 127% in assay [3]; 104% in assay [4]; 110% in assay [5]; 97% in assay [6]. Moreover, the residual activity in assay [7] was determined as 103%; in assay [8], 89%; in [9], 93%; in assay [10], 101%; in [11], 120%; in assay [12], 93%. For the same compound, the residual activity in assay [13] stood at 71%; in assay [14], 69%; in [15] it was 106%; in [16], 88%; in assay [17], 136%; in assay [18] it was 89%. In addition, the figures for the residual activity in assay [19] and in assay [20] were 112% and 103%, respectively.

`Oc1n[nH]c2nnc(-c3c(-c4ccccc4)nn4ccccc34)cc12`: the residual activity stood at 88% in [1]; 83% in assay [2]; 109% in assay [3]; 111% in [4]; 92% in assay [5]; 87% in [6]. The residual activity in assay [7] came out at 98%; in [8] it was 73%; in [9], 72%; in [10], 96%; in [11] it was 96%; in assay [12] it was 86%. In addition, the residual activity is 72% in assay [13]; 71% in assay [14]; 98% in assay [15]; 105% in assay [16]; 104% in [17]; 113% in assay [18]. The residual activity in [19] is 107%; in assay [20] it was 99%.

Regarding `Oc1c2ccccc2c2c3c(cccc13)N=N2`, the residual activity in assay [1] came to 90%; in [2], 95%; in [3] it was 93%; in assay [4], 69%; in assay [5] it was 76%; in assay [6], 36%. Moreover, the residual activity in assay [7] stood at 90%; in assay [8] it was 82%; in assay [9], 52%; in [10], 21%; in [11], 16%; in assay [12], 10%. Also, the residual activity was determined as 57% in assay [13]; 21% in [14]; 22% in assay [15]; 9% in assay [16]; 87% in [17]; 75% in assay [18]. Further, the residual activity was determined as 43% in [19] and 10% in assay [20].

Take `O=c1cc(-c2cccc3c2Sc2ccccc2S3)oc(N2CCOCC2)c1`: the residual activity in [1] is 93%; in [2], 93%; in assay [3], 104%; in assay [4], 116%; in assay [5] it was 95%; in assay [6], 90%. For the same compound, the residual activity in [7] was 103%; in assay [8], 94%; in assay [9], 99%; in assay [10] it was 109%; in [11], 92%; in assay [12], 93%. In addition, the residual activity in assay [13] worked out at 98%; in assay [14] it was 81%; in assay [15], 99%; in [16] it was 89%; in assay [17] it was 106%; in assay [18], 120%. The figures for the residual activity in assay [19] and in assay [20] were 100% and 94%, respectively.

Regarding `CO[C@H]1C[C@@H]2CC[C@@H](C)[C@@](O)(O2)C(=O)C(=O)N2CCCC[C@H]2C(=O)O[C@H]([C@H](C)C[C@@H]2CC[C@@H](O)[C@H](OC)C2)CC(=O)[C@H](C)/C=C(\C)[C@@H](O)[C@@H](OC)C(=O)[C@H](C)C[C@H](C)/C=C/C=C/C=C/1C`, the residual activity in assay [1] was found to be 95%; in [2] it was 104%; in assay [3], 123%; in assay [4], 110%; in assay [5] it was 87%; in assay [6] it was 105%. Also, the residual activity in [7] worked out at 105%; in [8], 88%; in [9] it was 93%; in assay [10], 97%; in [11], 94%; in [12] it was 84%. Further, the residual activity in [13] amounted to 64%; in [14], 76%; in assay [15], 101%; in assay [16], 93%; in [17], 95%; in assay [18], 105%. In addition, the residual activity amounted to 105% in assay [19] and 88% in [20].
